Test results: the OligoGym collection

Target: ANXA5
Assay: pooled miR-30 sensor sort-seq; sequence = guide strand
Conditions: shRNA
Also: reference of the scale not given here.

Point of comparison: AACAGATCAATCTCACTCCTGG, sensor-assay potency score (higher = more potent) -0.0547. Against it:
- TTTAGTTGCGAACTTCACTAAT — lower, -0.975
- TAGCATAATAGAGGGTCTCTGC — lower, -0.439
- TTGGTCATGAGCATGCTAGTAT — lower, -0.14
- TTTCACAACAGCAAGGAGTAGT — lower, -0.0711
- TTCAACTTGAGCTTCATCAATT — lower, -0.586
- TAGATTTCACAACAGCAAGGAG — lower, -0.538
- TTCTTCTATGACGTGTATGTGT — lower, -0.0894
- TTCTTCTTCATAAACTTGTTTG — lower, -0.985
- TAAACTTAGTAACATTAAGTAC — lower, -0.822
- TTCTTCCTAAACTCCTTCCTGA — lower, -0.49
- TTCTGATTTCAGGTCATCCAGA — lower, -0.946
- TTCATAAGCATCATAAAGCCGA — lower, -0.311
- TAAATTGCCAGAAGTCTCGCGG — higher, 0.467
- TCAAATGAGACACACTTCGTGT — lower, -0.219
- TTCTTCATAAACTTGTTTGATG — lower, -0.36
- TTTCATTTGTTCCAGCTCCCTT — lower, -0.639
- TTGAAATCCTGATATAGTCATG — lower, -1.04
- TTCGAATAGATTTCACAACAGC — lower, -0.293
- TACTTGTCAAACACCTTTCTCA — higher, 0.224
- TTAATTTTTCAAATTTTCCAGT — higher, 0.274

Target: AP1S1
Assay: as above
Conditions: shRNA

Point of comparison: ATCTCTTATAGACAACTTTGAG, sensor-assay potency score (higher = more potent) -0.956. Against it:
- TCTCTTATAGACAACTTTGAGG — lower, -1.16
- TTGTCTAAGAGCTCCACGTATC — lower, -1.02
- TTGCAGTAGGTCAGCCTGCTCG — higher, -0.856
- TATCTCTTATAGACAACTTTGA — lower, -1.08
- TCTTATAGACAACTTTGAGGTC — higher, -0.45
- TAAGAGCTCCACGTATCGGTGG — higher, 0.135
- TTTCAGCACACTCTTCTTGGAG — higher, -0.813
- TTTGTCTAAGAGCTCCACGTAT — higher, -0.832
- TCGCGCACCATCTTCTTCCGTT — higher, -0.362
- TTCTTCCGTTCCTTGTCCGAAG — lower, -0.991
- TATATTTACAGTTATTAGGGAG — higher, 0.379
- TTGAAGATGATGTCCAGCTCGC — higher, 0.319
- TAGACAACTTTGAGGTCCCTCC — higher, -0.899
- TTCAGCACACTCTTCTTGGAGG — higher, -0.8
- ATATCTCTTATAGACAACTTTG — lower, -1.12
- TGTGATGAGCTCATTGTCTTGG — higher, 0.479
- TTTGAGGTCCCTCCACTCCAGG — lower, -1.48
- TTTGCAGCCGCAGTTTTCCCTG — higher, -0.931
